# Reference: PubChem BioAssay AID1159580 (chemical genetic matrix, 2015)
# Where “and” joins values, the source holds several entries; their conditions need not be identical. Identical values can stand only once. Among all 5,500 compounds or so, about 2,000 (36%) were called active. Inconclusive results (about 18%) are left out. Rule as the data show it: active = normalized growth mostly below about 0.91 (no sharp cut-off); inconclusive = no clear call, values can overlap the other calls; inactive = mostly above about 0.92. The list shows a part of the results.
# Experiment: chemical genetic growth profiling, strain panel (AID 1159580);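 also: tested at 20 µM; growth read once vehicle control cultures reached saturation at 30 °C; 1 = growth at the plate median or of vehicle wells; lower values mean less growth of the strain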
# Settings: S. cerevisiae deletion strains, growth OD
smiles,measurement,setting,value
CC(C)=CCCC(C)[C@@H]1CC[C@]2(C)C3=C(CC[C@@]12C)C1(C)CC[C@H](O)C(C)(C)C1CC3 (stereo partly drawn),normalized growth,"locus YAL021C, strain ccr4, stronger effect = lower value",1.04 (inactive)
same,normalized growth,"locus YAL026C, strain drs2, stronger effect = lower value",1.04 (inactive)
same,normalized growth,"locus YAL030W, strain snc1, stronger effect = lower value",1.07 [resistant] (active)
same,normalized growth,"locus YBL061C, strain skt5, stronger effect = lower value",1.08 (inactive)
same,normalized growth,"locus YBR009C, strain hhf1, stronger effect = lower value",1.01 (inactive)
same,normalized growth,"locus YBR021W, strain FUR4, stronger effect = lower value",0.941 (inactive)
same,normalized growth,"locus YBR023C, strain chs3, stronger effect = lower value",1.08 (inactive)
same,normalized growth,"locus YBR171W, strain sec66, stronger effect = lower value",1.06 (inactive)
same,normalized growth,"locus YBR229C, strain ROT2, stronger effect = lower value",1.08 (inactive)
same,normalized growth,"locus YBR231C, strain swc5, stronger effect = lower value",1.09 [resistant] (active)
same,normalized growth,"locus YBR279W, strain paf1, stronger effect = lower value",1.07 [resistant] (active)
same,normalized growth,"locus YCL011C, strain gbp2, stronger effect = lower value",1.07 (inactive)
same,normalized growth,"locus YCL016C, strain dcc1, stronger effect = lower value",1.03 (inactive)
same,normalized growth,"locus YCL029C, strain bik1, stronger effect = lower value",1 (inactive)
same,normalized growth,"locus YCL061C, strain MRC1, stronger effect = lower value",1.06 (inactive)
same,normalized growth,"locus YCL069W, strain vba3, stronger effect = lower value",1.07 (inactive)
same,normalized growth,"locus YCR088W, strain abp1, stronger effect = lower value",1.08 [resistant] (active)
same,normalized growth,"locus YDL005C, strain med2, stronger effect = lower value",1.04 (inactive)
same,normalized growth,"locus YDL035C, strain GPR1, stronger effect = lower value",0.886 (inactive)
same,normalized growth,"locus YDL040C, strain nat1, stronger effect = lower value",1.08 [resistant] (active)
same,normalized growth,"locus YDL074C, strain BRE1, stronger effect = lower value",1.34 [resistant] (active)
same,normalized growth,"locus YDL101C, strain DUN1, stronger effect = lower value",1.02 (inactive)
same,normalized growth,"locus YDL185W, strain tfp1, stronger effect = lower value",1.01 (inactive)
same,normalized growth,"locus YDL192W, strain arf1, stronger effect = lower value",1.02 (inactive)
same,normalized growth,"locus YDR001C, strain nth1, stronger effect = lower value",1.07 (inactive)
same,normalized growth,"locus YDR069C, strain doa4, stronger effect = lower value",1.03 (inactive)
same,normalized growth,"locus YDR101C, strain arx1, stronger effect = lower value",0.967 (inactive)
same,normalized growth,"locus YDR137W, strain rgp1, stronger effect = lower value",0.774 (active)
same,normalized growth,"locus YDR159W, strain sac3, stronger effect = lower value",1.05 (inactive)
same,normalized growth,"locus YDR162C, strain NBP2, stronger effect = lower value",0.913 (inactive)
same,normalized growth,"locus YDR195W, strain ref2",1.13 (inactive)
same,normalized growth,"locus YDR297W, strain sur2, stronger effect = lower value",1.07 (inactive)
same,normalized growth,"locus YDR318W, strain mcm21, stronger effect = lower value",1.01 (inactive)
same,normalized growth,"locus YDR334W, strain swr1, stronger effect = lower value",1.05 (inactive)
same,normalized growth,"locus YDR335W, strain msn5, stronger effect = lower value",1.02 (inactive)
same,normalized growth,"locus YDR388W, stronger effect = lower value",1.03 (inactive)
same,normalized growth,"locus YDR392W, strain spt3, stronger effect = lower value",1.02 (inactive)
same,normalized growth,"locus YDR502C, strain sam2, stronger effect = lower value",0.989 (inactive)
same,normalized growth,"locus YEL003W, strain gim4, stronger effect = lower value",1.02 (inactive)
same,normalized growth,"locus YEL037C, strain rad23, stronger effect = lower value",1.06 (inactive)
same,normalized growth,"locus YEL061C, strain CIN8 (second series), stronger effect = lower value",1.06 (inactive)
same,normalized growth,"locus YER015W, strain faa2, stronger effect = lower value",1.08 [resistant] (active)
same,normalized growth,"locus YER016W, strain bim1, stronger effect = lower value",1.07 (inactive)
same,normalized growth,"locus YER110C, stronger effect = lower value",1.05 (inactive)
same,normalized growth,"locus YER111C, strain swi4, stronger effect = lower value",1.08 (inactive)
same,normalized growth,"locus YER155C, strain BEM2 (second series), stronger effect = lower value",1.09 (inactive)
same,normalized growth,"locus YER155C, strain BEM2, stronger effect = lower value",1.1 [resistant] (active)
same,normalized growth,"locus YER167W, strain BCK2, stronger effect = lower value",1.08 (inactive)
same,normalized growth,"locus YFR010W, strain ubp6, stronger effect = lower value",1 (inactive)
same,normalized growth,"locus YGL078C, strain dbp3, stronger effect = lower value",0.889 (active)
same,normalized growth,"locus YGL086W, strain mad1, stronger effect = lower value",1 (inactive)
same,normalized growth,"locus YGL167C, strain pmr1, stronger effect = lower value",1.08 (inactive)
same,normalized growth,"locus YGL173C, strain kem1, stronger effect = lower value",1.02 (inactive)
same,normalized growth,"locus YGL227W, strain vid30, stronger effect = lower value",1.07 (inactive)
same,normalized growth,"locus YGL240W, strain doc1, stronger effect = lower value",1.02 (inactive)
same,normalized growth,"locus YGL248W, strain PDE1, stronger effect = lower value",1.01 (inactive)
same,normalized growth,"locus YGL253W, strain hxk2, stronger effect = lower value",1.04 (inactive)
same,normalized growth,"locus YGR078C, strain PAC10, stronger effect = lower value",1.13 (inactive)
same,normalized growth,"locus YGR135W, strain pre9, stronger effect = lower value",0.996 (inactive)
same,normalized growth,"locus YGR252W, strain gcn5, stronger effect = lower value",0.985 (inactive)
same,normalized growth,"locus YHR013C, strain ard1, stronger effect = lower value",1.15 (inactive)
same,normalized growth,"locus YHR027C, strain rpn1, stronger effect = lower value",1.06 (inactive)
same,normalized growth,"locus YHR030C, strain SLT2, stronger effect = lower value",1.1 [resistant] (active) and 0.945 (inactive)
same,normalized growth,"locus YHR079C, strain IRE1 (second series), stronger effect = lower value",1.05 (inactive)
same,normalized growth,"locus YHR079C, strain IRE1, stronger effect = lower value",0.877 (inactive)
same,normalized growth,"locus YHR094C, strain hxt1, stronger effect = lower value",1.07 (inactive)
same,normalized growth,"locus YHR129C, strain ARP1, stronger effect = lower value",1.06 (inactive)
same,normalized growth,"locus YHR142W, strain chs7, stronger effect = lower value",1.03 (inactive)
same,normalized growth,"locus YHR200W, strain rpn10, stronger effect = lower value",1.01 (inactive)
same,normalized growth,"locus YIL066C, strain RNR3, stronger effect = lower value",1.03 (inactive)
same,normalized growth,"locus YIL073C, strain SPO22, stronger effect = lower value",1.43 [resistant] (active)
same,normalized growth,"locus YIL125W, strain kgd1, stronger effect = lower value",1.01 (inactive)
same,normalized growth,"locus YIR030C, strain dcg1, stronger effect = lower value",1.06 (inactive)
same,normalized growth,"locus YJL092W, strain hpr5, stronger effect = lower value",1.08 (inactive)
same,normalized growth,"locus YJL095W, strain BCK1 (second series), stronger effect = lower value",1.08 [resistant] (active)
same,normalized growth,"locus YJL095W, strain BCK1, stronger effect = lower value",1.14 (inactive) and 0.943 (inactive)
same,normalized growth,"locus YJL115W, strain asf1, stronger effect = lower value",1.06 (inactive)
same,normalized growth,"locus YJL129C, strain trk1, stronger effect = lower value",1.08 (inactive)
same,normalized growth,"locus YJL134W, strain LCB3, stronger effect = lower value",1.07 [resistant] (active)
same,normalized growth,"locus YJL154C, strain vps35, stronger effect = lower value",1.08 (inactive)
same,normalized growth,"locus YJL164C, strain tpk1, stronger effect = lower value",1.02 (inactive)
same,normalized growth,"locus YJL166W, strain qcr8, stronger effect = lower value",1.03 (inactive)
same,normalized growth,"locus YJL168C, strain set2, stronger effect = lower value",1.1 [resistant] (active)
